aSyn 5UTR act – Activators via SNCA 5'UTR binding, MLPCN; alpha-synuclein 5'UTR reporter, activators screen; activity score, % (tested at 7.5 µM), hits read low; hit rate 7.1% among 300,000; in the data active means activity score below about -60%
Each line names hits and unclear results; the compound was inactive in the other large screens. The list is a sample of the results.

CCCOC(=O)c1ccc(-c2ccc(C=O)o2)cc1	aSyn 5UTR act -97
CC(/C=N/NC(=O)c1cccc(F)c1)=C\c1ccccc1	aSyn 5UTR act -254
CCn1c(/C=C/c2ccccc2)nc2ccccc21	aSyn 5UTR act -157
CC1CCCC2(C1)NC(=S)c1c(sc3c1CCCC3)N2 (configuration not stated)	aSyn 5UTR act -62.7
COc1ccc(/C=C/C(=O)c2ccc[nH]2)cc1OC	aSyn 5UTR act -146.2
COc1ccc(C(=O)C(OC(=O)c2ccccc2)c2ccccc2)cc1 (configuration not stated)	aSyn 5UTR act -169
CCc1ccc(NC2=NCC(c3ccccc3)S2)cc1 (configuration not stated)	aSyn 5UTR act -140
Cc1ccc2nc(NC(=O)Cn3cc4c(n3)CCCCC4)sc2c1	aSyn 5UTR act -108.0
O=C(N/N=C/c1ccccc1O)c1cccc(C(F)(F)F)c1	none
CC(C)c1ccc(C(=O)NNC(=O)C2C3CCC(C3)C2C(=O)O)cc1 (configuration not stated)	aSyn 5UTR act -115
Cc1ccc(C(=O)CCc2ccc(N)cc2)cc1	aSyn 5UTR act -77
COc1ccc(N=C(C)C2=C(O)CSC2=O)cc1	aSyn 5UTR act -72.0
CN(C)c1nc(N)nc(CSc2nc3cc(Cl)ccc3o2)n1	aSyn 5UTR act -126
C=CC(=O)N=c1sc2ccccc2n1-c1ccccc1	none
c1ccc2c(c1)[nH]c1c3ccccc3sc21	aSyn 5UTR act -138
O=[N+]([O-])c1ccc(NC(=S)N/C(=N/CS(=O)(=O)c2ccccc2)c2ccccc2)cc1	aSyn 5UTR act -92.1
CCCS(=O)(=O)c1nc(S(=O)(=O)c2ccc(C)cc2)c(N2CCC(C(N)=O)CC2)s1	aSyn 5UTR act -75.1
Cc1cc(/C=C(\C#N)C(=O)NCC2CCCO2)c(C)n1-c1ccc(Cl)cc1 (configuration not stated)	aSyn 5UTR act -267
Cc1ccc2c(C)c(C(=O)N(C)C(C)c3ccon3)oc2c1C (configuration not stated)	aSyn 5UTR act -149.2
CCCc1cc(C(=O)Nc2ccccc2SC)no1	aSyn 5UTR act -155
O=C(c1cc(-c2ccc(Cl)c(Cl)c2)on1)N1CCCCCC1	aSyn 5UTR act -197.9
COC(=O)c1nc(NC(=S)NC(=O)c2cccs2)sc1C	aSyn 5UTR act -80.5
CC(=O)Nc1cc(C)nn1-c1nc2ccccc2s1	aSyn 5UTR act -178
COc1ccc2nc(NCc3cccnc3)sc2c1	aSyn 5UTR act -74.6
Cc1nc2ccc(NC(=O)c3ccco3)cc2s1	aSyn 5UTR act -90.2
CCOc1cc(-c2ccccc2)nc(N)n1	aSyn 5UTR act -112.4
COc1cc2c(cc1NC(=S)Nc1cccc(C)c1)oc1ccccc12	aSyn 5UTR act -124
Cc1cc(C)nc(NC(=O)Nc2ccc(F)cc2F)n1	aSyn 5UTR act -112
Cc1ccc2nc(N(CCCN(C)C)C(=O)c3ccc4ncsc4c3)sc2c1	aSyn 5UTR act -83.5
COc1cc(C=O)c(Br)cc1OCc1ccc(C)cc1	aSyn 5UTR act -204
O=C(Nc1ccc(Br)cc1)N1CCCCC1	aSyn 5UTR act -63
C=CCn1c(=O)c(C(=O)Nc2ccccc2C)c(O)c2ccccc21	aSyn 5UTR act -156
CC(C)(C)C(=O)/C(=C\c1ccc([N+](=O)[O-])cc1)n1cncn1	aSyn 5UTR act -277
CCn1c(C)nc2cc(NC(=O)Nc3cccc(C(C)=O)c3)ccc21	aSyn 5UTR act -99
CC1CCc2c(sc(NC(=O)c3nc4ncccn4n3)c2C#N)C1 (configuration not stated)	aSyn 5UTR act -148
Cc1cc(NC(=O)c2ccco2)ccc1-n1cnnn1	aSyn 5UTR act -77
CNc1ncc(C(=O)c2ccc(Br)cc2)s1	aSyn 5UTR act -108
COc1ccc(C(=O)Nn2c(SCC(=O)NCC3CCCO3)nc3ccccc3c2=O)cc1 (configuration not stated)	none
CC1=CC(C)=Nc2ccc(C)cc2N1	aSyn 5UTR act -63
C=COC(=O)c1sc2nc(C)cc(C)c2c1N	aSyn 5UTR act -62
O=C(Nc1ccccc1F)Nc1ccccc1Br	aSyn 5UTR act -106
CCOc1ccc(-c2nc(CSCC(=O)N3CCN(c4cccc(OC)c4)CC3)c(C)o2)cc1	none
Cc1ccc(C2=Nc3ccccc3N=C(C(Cl)Cl)C2)cc1	aSyn 5UTR act -76.0
Cc1[nH]c(C)c(C(=O)/C=C/c2ccc([N+](=O)[O-])cc2)c1C	aSyn 5UTR act -232
COc1ccc2c(c1)c(/C=N/Nc1ccc(C(=O)O)cc1)c(C)n2C	aSyn 5UTR act -75
CCOC(=O)N1CCN(C(=O)c2ccc3nc(N4CCC(C)CC4)sc3c2)CC1	aSyn 5UTR act -123.6
N#CCOc1ccccc1/C=C/c1nc2ccccc2c(=O)[nH]1	aSyn 5UTR act -115.2
O=C(O)CCc1ccc(S(=O)(=O)Nc2ccccc2C(=O)NCCc2ccccc2)cc1	aSyn 5UTR act -118
Fc1ccc(CNc2ncnc3c2cnn3-c2ccccc2)cc1	aSyn 5UTR act -71
C#C[C@]1(O)CC[C@H]2[C@@H]3CCc4cc(OC5CCCC5)ccc4[C@H]3CC[C@@]21C	aSyn 5UTR act -75
Cc1ccc(NCc2nc3ccccc3n2C)cc1	aSyn 5UTR act -111.3
COc1cccc(N2CCN(c3ncnc4c3[nH]c3ccccc34)CC2C)c1 (configuration not stated)	aSyn 5UTR act -73
CC#CC#Cc1cccc(=O)o1	aSyn 5UTR act -116.3
COc1ccc(C(=O)N/N=C(\c2ccccc2)c2ccccn2)cc1	none
Nc1nnnn1/N=C/C=C/c1ccccc1	aSyn 5UTR act -115
COc1ccc(Nc2nc(N)c(C(=O)c3ccc(F)cc3)s2)cc1	none
O=C(C#Cc1ccccc1)Nc1ccccc1F	aSyn 5UTR act -141
CCc1ccc2oc(C(=O)Nc3nonc3C)c(C)c2c1	aSyn 5UTR act -138
Cc1ccc(C(=O)Sc2cccccc2=O)cc1	aSyn 5UTR act -109
Cn1/c(=N\NC(=O)c2ccccc2Cl)sc2ccccc21	aSyn 5UTR act -89.2
O=C(Nc1ccc(Cl)c(Cl)c1)Nc1nccs1	aSyn 5UTR act -63.8
O=[N+]([O-])c1ccc(-[n+]2ccc3ccccc3c2)c([N+](=O)[O-])c1	aSyn 5UTR act -105
CN(C)C(=O)c1cc(C(=O)c2ccc(Cl)cc2Cl)c[nH]1	aSyn 5UTR act -94
CCCOc1ccc(CNC(=O)Cc2cccs2)cc1	aSyn 5UTR act -97.6
COc1cc(-c2noc(-c3cccs3)n2)cc(OC)c1OC	aSyn 5UTR act -94.6
O=C(Nc1cccc(O)c1)c1ccc(S(=O)(=O)N2CCCCCC2)cc1	aSyn 5UTR act -68
COc1cccc(-c2noc(-c3ccoc3C)n2)c1	aSyn 5UTR act -212
O=C(N/N=C/c1ccccc1[N+](=O)[O-])c1ccc2nc[nH]c2c1	aSyn 5UTR act -113
O=C(Cc1cccs1)Nc1nnc(-c2ccc(F)cc2)s1	aSyn 5UTR act -75.8
O=c1sc(/C=N/Nc2ccccc2)c(Cl)n1Cc1ccccc1	aSyn 5UTR act -84
Cc1ccc(OCCn2c(NC(=O)c3ccco3)nc3ccccc32)cc1	none
N#C/C(=C\c1ccc(N2CCOCC2)cc1)c1ccccc1	aSyn 5UTR act -132
CCOc1ccc(-c2cc(C(=O)N3CCCC3)c3ccccc3n2)cc1	aSyn 5UTR act -68
Cc1ccc(Nc2ncnc3c2oc2ccccc23)cc1	aSyn 5UTR act -114
COc1cc(OC)cc(-c2nc3ccccc3s2)c1	aSyn 5UTR act -286
Cc1nn(C)cc1C(=O)NNC(=S)Nc1ccccc1	aSyn 5UTR act -110.3
COc1ccc(C(=O)COc2ccc(F)cc2)c(O)c1	aSyn 5UTR act -119

Assay outcomes as filed in PubChem BioAssay.
